An excerpt weighted towards active compounds, which were near 3.7% of everything screened.
DRV1 agonist: qHTS for Agonists of Human Resolvin D1 Receptor DRV1. AID 1346428, 2018. 48,000 compounds, 2.5% hits. CHO-K1 GPR32 beta-arrestin PathHunter luminescence, 90 min; zero percent set by DMSO-only wells. activation, % at 76.9 µM;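 active = activation of at least 60% and not above a set upper limit, about 1 call in 100 departs from these limits; inconclusive = activation of 40% to 60%, or above that upper limit; inactive = activation under 40%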; note: 0% is about no effect
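Agonism was scored as beta-arrestin recruitment to ProLink-fused GPR32 in stably transfected CHO-K1 cells, giving a chemiluminescent beta-Gal signal; compounds were incubated 90 min at 37 °C.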
HTT-AS promoter: Primary qHTS for Identification of Small Molecule Activators of Huntingtin-Antisense Promoter Activity; Potency, µM (titrated, usually from 57.5 µM), for the others: top-dose activity change, positive = activation, usual class: activators; 48,000 compounds, 0.24% hits; AID 1508624, 2021; HEK293 HTT-AS promoter firefly luciferase reporter, 24 h; response scale: percent change from vehicle, -100% = no light; note: potency is the fitted concentration of half-maximal effect; nearly all actives have a fitted effect of over 55% in size
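Firefly luciferase signal from promoter-reporter HEK293 cells was scaled between vehicle (0%) and zero RLU (-100%). Compounds were tested at final concentrations of up to 57.5 uM over 24 h at 37 degrees C. PTC124 at 50 uM final served as control inhibitor.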
GALC G270D up: A Novel Cell-Based Assay to Identify Small Molecules for B -Galactocerebrosidase | 45,000 compounds, 0.1% hits | P54803 | 145M-Twi-hGALC-G270D cells (Twitcher mouse brain line with human GALC G270D), HMU-beta-Gal fluorescence, 48 h | AID 1159614, 2016 | Potency, µM (top dose mostly 57.5 µM), usual class: activators; note: potency is the fitted concentration of half-maximal effect; 0% is about no effect; nearly all actives have a fitted effect of over 65% in size
Target sequence (P54803 whole entry G286D): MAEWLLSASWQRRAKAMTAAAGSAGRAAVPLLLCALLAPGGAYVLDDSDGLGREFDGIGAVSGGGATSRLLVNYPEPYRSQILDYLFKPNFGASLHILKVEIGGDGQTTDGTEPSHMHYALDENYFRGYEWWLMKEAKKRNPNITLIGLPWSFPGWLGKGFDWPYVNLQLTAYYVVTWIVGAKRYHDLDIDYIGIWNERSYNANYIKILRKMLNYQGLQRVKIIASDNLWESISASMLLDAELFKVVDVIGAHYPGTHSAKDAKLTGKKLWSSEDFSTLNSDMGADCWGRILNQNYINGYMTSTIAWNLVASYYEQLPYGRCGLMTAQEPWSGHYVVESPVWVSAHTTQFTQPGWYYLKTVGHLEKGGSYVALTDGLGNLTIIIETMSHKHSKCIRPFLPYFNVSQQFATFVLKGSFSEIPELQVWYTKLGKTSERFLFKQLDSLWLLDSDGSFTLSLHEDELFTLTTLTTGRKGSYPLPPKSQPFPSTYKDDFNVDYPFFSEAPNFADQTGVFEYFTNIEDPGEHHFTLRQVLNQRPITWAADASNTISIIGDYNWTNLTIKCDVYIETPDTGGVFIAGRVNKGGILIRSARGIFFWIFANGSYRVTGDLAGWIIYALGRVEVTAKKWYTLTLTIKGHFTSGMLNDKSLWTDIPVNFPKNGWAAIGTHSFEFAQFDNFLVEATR
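Brain-derived Twitcher mouse 145M-Twi cells stably expressing human GALC-G270D or wild-type GALC, treated live, then residual GALC activity read by fluorescence of HMU-b-Gal substrate (0.1 mM final) in citrate-phosphate buffer pH 5.2 with sodium taurocholate. Signal increase indicates enhancement.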
HTT prom inh: Primary qHTS for Identification of Small Molecule Inhibitors of Huntingtin Promoter Activity | HEK293 HTT promoter firefly luciferase reporter, 24 h | Potency, µM (doses to about 57.5 µM), for the others: at the highest dose activity change, negative = inhibition, hits mostly inhibitors | 48,000 compounds, 0.93% hits; note: potency is the fitted concentration of half-maximal effect; nearly all actives have a fitted effect of over 50% in size
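HEK293 Fluc reporter, 2,500 cells/well, 24 h pre-culture; cpds up to 57.5 uM final, 24 h 37 degrees C; Dual-Glo, 10 min RT; normalized vehicle = 0%, zero RLU = -100%.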
B2AR arrestin ag: qHTS assay of beta-arrestin-biased ligands of beta2-adrenergic receptor: NCGC Sytravon Library Screen | HTLA Tango cells, beta-arrestin recruitment, luciferase luminescence, 18 h | Potency, µM (series often up to 46.1 µM), most hits filed as activators | 44,000 tested, under 10 active;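 note: potency is the fitted concentration of half-maximal effect; 0% = DMSO and full agonism = EC100 isoproterenol or metaproterenol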
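Tango cell line, 1% FBS DMEM; cpd titration up to 46 microM; 18 hr, 37 degrees C, 5% CO2. Luciferin/ATP substrate mix added, 15 min RT, luminescence. %Activity, CRC fitting, curve-class categorization.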
FH mod: Identification of activators of human fumarate hydratase by quantitative high-throughput screening | AID 1347055, 2019 | 54,000 compounds, 0.22% hits | Fumarate hydratase, mitochondrial (Homo sapiens), P07954 | FH coupled MDH/diaphorase resazurin fluorescence, 15 min | Potency, µM (doses to about 79.9 µM), without a hit: top-dose activity change, negative = inhibition, actives largely listed as inhibitors; note: potency is the fitted concentration of half-maximal effect; % is set by controls: 0 for no effect and ±100 for the full control effect; the screen sought activators but most active calls are inhibition curves; nearly all actives have a fitted effect of over 45% in size
* marks the source's active call; other numbers are inactive results; i = inactive; ? = inconclusive; . = not tested or not shown; ! = repeats disagree; [ ] = remark or other dose. Unless noted, calls come from the whole dose curve; as a rule, active = well fitted curve in the direction sought with a large enough effect; inconclusive = small, poorly fitted or top-dose-only effect, or another doubt; inactive = no such curve, though single readings can be large; an effect the other way counts as inactive or inconclusive.

SMILES	DRV1 agonist	HTT-AS promoter	GALC G270D up	HTT prom inh	B2AR arrestin ag	FH mod
CC(C)(c1ccc(O)cc1)c1ccc(O)cc1	64*	-11%[116 µM]	i	-21%[116 µM]	.	-8%
CCN1C[C@]2(COC)CC[C@H](O)[C@@]34C5C[C@@H]6[C@@H](OC)C[C@@](OC(C)=O)(C5[C@@H]6OC(C)=O)[C@H]([C@H](OC)C23)[C@@H]14 (stereo not given in full)	.	.	.	.	.	-7%[53.3 µM]
CN1CCc2cc(O)cc3c2[C@H]1Cc1ccc(O)c(O)c1-3	17	.	.	.	.	14µM*
N#Cc1cc2c(nc1SCC(=O)Nc1ccc(OC(F)(F)F)cc1)C1CCN2CC1	15	-51%	i	28µM*	i	-13%
CN1CCc2cc(Cl)c(O)cc2[C@H]2c3ccccc3CC[C@@H]21	34	-11%	i	-5%	.	0%[53.3 µM]
CCCN1CCc2cc(O)cc3c2[C@H]1Cc1ccc(O)c(O)c1-3	21	.	.	.	.	14µM*
CCCCCCCCCC(CC)c1ccc(S(=O)(=O)O)cc1 (stereo not given)	101*	-17%[116 µM]	i	12%[116 µM]	.	?
CC(C)[C@H](NC(=O)c1nn(Cc2ccc(F)cc2)c2ccccc12)C(N)=O	.	.	.	.	.	2%
CCC(C)(C)c1ccc(O)cc1	?	3%	i	9%	.	-12%[53.3 µM]
N#Cc1cccc(NC(=O)CSc2nc3c(cc2C#N)N2CCC3CC2)c1	21	?	i	41%	i	-18%
CC(C)(C)CC(C)(C)c1ccc(O)cc1	116*!	-11%	i	-6%	.	?
C=C(C)C(=O)O[C@H]1[C@@H]2[C@H](C)C(=O)O[C@@H]2C[C@@H](C)[C@@H]2C=CC(=O)[C@]21C	.	.	.	.	.	2%[53.3 µM]
O=C(NCCCNc1nc(Nc2ccc(N3CCOCC3)cc2)ncc1C1CC1)C1CCC1	.	.	.	.	.	0%
O=C(O)c1nn(Cc2ccc(Cl)cc2Cl)c2ccccc12	64*!	-7%	i	6%	.	-22%[53.3 µM]
CC(=O)OC1CC(O)C2(C)C(CC(OC(C)=O)C3(C)C2CCC2(C)C(c4ccoc4)C(=O)C4OC423)C1(C)C (stereo not given)	.	.	.	.	.	-2%[53.3 µM]
CCNC(=O)[C@H]1O[C@@H](n2cnc3c(N)ncnc32)[C@H](O)C1O (stereo not given in full)	.	.	.	.	.	4%[53.3 µM]
CCC(OC(C)=O)C(CC(C)NC)(c1ccccc1)c1ccccc1 (stereo not given)	85*	-28%[116 µM]	i	-27%[116 µM]	.	4%
N#Cc1cc2c(nc1SCC(=O)Nc1cccc(C(F)(F)F)c1)C1CCN2CC1	64*	-47%	i	?	i	1%
